Assay results reported in the supplement of paper PMC10849652.
Targets with a hit are over-represented here; the source holds about 7,900 in all. About 0.6% of all pairs of compound and target were hits. Unmarked numbers belong to inactive results.

Key:
Assay in all cases: log2 fold change, soluble protein after heating vs DMSO (PISA); higher = thermal stabilisation; K562 cells, 10 uM, 30 min; active = over 0.2 and 3.5 SD of the protein, either way, in both replicates (recomputed)
[1] = compound: COC1=CC=C(C=C1)CN2C=CC3=C2C=C(C=C3)C(=O)NO
In short: (§1)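 Values are thermal stability changes relative to control samples and are taken from duplicates. They are stated as log2 fold changes. Before quantification by TMTpro 16plex LC-MS/MS with equalised channel sums, K562 cells at 2×10^6 cells/mL were treated with 10 μM compound for 30 min, heated in aliquots for 3 min across 48°C-58°C, pooled, extracted in PBS with 0.5% NP-40 at 4°C, and centrifuged at 21,000xg for 90 min to give the soluble supernatant.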

filanesib = compound: CON(C)C(=O)N1N=C(c2cc(F)ccc2F)S[C@@]1(CCCN)c1ccccc1 [filanesib]
In short: as §1

zotarolimus = compound: CO[C@H]1C[C@@H]2CC[C@@H](C)[C@@](O)(O2)C(=O)C(=O)N2CCCC[C@H]2C(=O)O[C@H]([C@H](C)C[C@@H]2CC[C@H](n3cnnn3)[C@H](OC)C2)CC(=O)[C@H](C)/C=C(\C)[C@@H](O)[C@@H](OC)C(=O)[C@H](C)C[C@H](C)/C=C/C=C/C=C/1C [zotarolimus]
In short: as §1

idasanutlin = compound: COc1cc(C(=O)O)ccc1NC(=O)[C@@H]1N[C@@H](CC(C)(C)C)[C@](C#N)(c2ccc(Cl)cc2F)[C@H]1c1cccc(Cl)c1F [idasanutlin]
In short: as §1

alisertib = compound: COc1cc(Nc2ncc3c(n2)-c2ccc(Cl)cc2C(c2c(F)cccc2OC)=NC3)ccc1C(=O)O [alisertib]
In short: as §1

[2] = compound: COc1cc2nc(-c3cc(F)ccc3O)nc(N[C@@H]3CNC[C@H]3C(C)(C)O)c2cc1OC
In short: as §1

gefitinib = compound: COc1cc2ncnc(Nc3ccc(F)c(Cl)c3)c2cc1OCCCN1CCOCC1 [gefitinib]
In short: as §1

[3] = compound: COc1cccc2cc(-c3nc([C@H]4CC[C@H](C(=O)O)CC4)n4ncnc(N)c34)[nH]c12
In short: as §1

lapatinib = compound: CS(=O)(=O)CCNCc1ccc(-c2ccc3ncnc(Nc4ccc(OCc5cccc(F)c5)c(Cl)c4)c3c2)o1 [lapatinib]
In short: as §1

pictilisib = compound: CS(=O)(=O)N1CCN(Cc2cc3nc(-c4cccc5[nH]ncc45)nc(N4CCOCC4)c3s2)CC1 [pictilisib]
In short: as §1

[4] = compound: CS(=O)(=O)c1ccc(-c2cnc(N)c(C(=O)Nc3ccccc3)n2)cc1
In short: as §1

crizotinib = compound: C[C@@H](Oc1cc(-c2cnn(C3CCNCC3)c2)cnc1N)c1c(Cl)ccc(F)c1Cl [crizotinib]
In short: as §1

[5] = compound: C[C@@H]1COCCN1C2=NC(=NC(=C2)C3(CC3)S(=O)(=O)C)C4=C5C=CNC5=CC=C4
In short: as §1

[6] = compound: C[C@H](C1=CC=C(C=C1)C(=O)NC2=C3C=CNC3=NC=C2)N
In short: as §1

duvelisib = compound: C[C@H](Nc1ncnc2nc[nH]c12)c1cc2cccc(Cl)c2c(=O)n1-c1ccccc1 [duvelisib]
In short: as §1

gandotinib = compound: Cc1cc(Nc2cc(CN3CCOCC3)c3nc(C)c(Cc4ccc(Cl)cc4F)n3n2)n[nH]1 [gandotinib]
In short: as §1

tozasertib = compound: Cc1cc(Nc2cc(N3CCN(C)CC3)nc(Sc3ccc(NC(=O)C4CC4)cc3)n2)n[nH]1 [tozasertib]
In short: as §1

[7] = compound: Cc1cc(SCc2sc(-c3ccc(C(F)(F)F)cc3)nc2C)ccc1OCC(=O)O
In short: as §1

doramapimod = compound: Cc1ccc(-n2nc(C(C)(C)C)cc2NC(=O)Nc2ccc(OCCN3CCOCC3)c3ccccc23)cc1 [doramapimod]
In short: as §1

ispinesib = compound: Cc1ccc(C(=O)N(CCCN)[C@@H](c2nc3cc(Cl)ccc3c(=O)n2Cc2ccccc2)C(C)C)cc1 [ispinesib]
In short: as §1

UniProt Q92844, sequence (Q92844 whole entry, looked up): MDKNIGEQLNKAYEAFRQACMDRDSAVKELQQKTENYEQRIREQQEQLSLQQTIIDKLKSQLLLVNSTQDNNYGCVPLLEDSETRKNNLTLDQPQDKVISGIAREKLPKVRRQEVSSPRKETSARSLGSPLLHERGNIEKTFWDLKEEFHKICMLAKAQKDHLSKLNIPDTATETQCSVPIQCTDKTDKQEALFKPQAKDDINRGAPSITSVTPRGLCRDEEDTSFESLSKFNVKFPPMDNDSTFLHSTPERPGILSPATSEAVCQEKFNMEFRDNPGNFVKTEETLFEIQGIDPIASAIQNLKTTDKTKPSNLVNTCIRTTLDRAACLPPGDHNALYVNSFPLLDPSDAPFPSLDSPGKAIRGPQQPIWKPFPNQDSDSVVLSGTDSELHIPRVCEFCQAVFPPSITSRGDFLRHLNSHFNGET
UniProt Q9UH99, sequence (Q9UH99 whole entry, looked up): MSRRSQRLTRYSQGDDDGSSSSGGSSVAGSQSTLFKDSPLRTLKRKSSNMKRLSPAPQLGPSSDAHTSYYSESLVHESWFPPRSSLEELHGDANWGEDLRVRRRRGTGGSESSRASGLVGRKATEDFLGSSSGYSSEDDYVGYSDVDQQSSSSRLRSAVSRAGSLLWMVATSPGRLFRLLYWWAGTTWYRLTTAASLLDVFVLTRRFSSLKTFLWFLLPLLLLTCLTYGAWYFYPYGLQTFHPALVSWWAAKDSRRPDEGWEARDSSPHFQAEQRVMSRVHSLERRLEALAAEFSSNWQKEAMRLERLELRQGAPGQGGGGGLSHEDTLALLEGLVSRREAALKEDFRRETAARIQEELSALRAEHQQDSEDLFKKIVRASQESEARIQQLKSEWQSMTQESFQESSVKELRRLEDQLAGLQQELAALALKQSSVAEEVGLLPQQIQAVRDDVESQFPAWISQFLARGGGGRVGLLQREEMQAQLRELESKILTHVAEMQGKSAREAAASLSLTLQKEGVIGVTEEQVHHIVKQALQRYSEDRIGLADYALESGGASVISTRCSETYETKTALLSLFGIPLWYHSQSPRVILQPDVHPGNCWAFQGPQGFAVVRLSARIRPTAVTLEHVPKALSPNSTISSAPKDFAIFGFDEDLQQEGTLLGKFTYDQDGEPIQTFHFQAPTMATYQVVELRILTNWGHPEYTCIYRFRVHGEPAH
UniProt P50225, sequence (P50225 whole entry, looked up): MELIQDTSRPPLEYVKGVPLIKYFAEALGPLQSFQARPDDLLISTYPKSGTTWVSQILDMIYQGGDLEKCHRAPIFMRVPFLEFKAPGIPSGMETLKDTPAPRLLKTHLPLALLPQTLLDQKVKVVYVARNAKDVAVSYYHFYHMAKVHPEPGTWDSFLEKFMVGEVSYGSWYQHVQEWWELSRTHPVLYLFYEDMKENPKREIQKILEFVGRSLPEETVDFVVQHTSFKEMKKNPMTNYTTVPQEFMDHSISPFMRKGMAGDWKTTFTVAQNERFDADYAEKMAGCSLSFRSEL
UniProt Q4KMP7, sequence (Q4KMP7 whole entry, looked up): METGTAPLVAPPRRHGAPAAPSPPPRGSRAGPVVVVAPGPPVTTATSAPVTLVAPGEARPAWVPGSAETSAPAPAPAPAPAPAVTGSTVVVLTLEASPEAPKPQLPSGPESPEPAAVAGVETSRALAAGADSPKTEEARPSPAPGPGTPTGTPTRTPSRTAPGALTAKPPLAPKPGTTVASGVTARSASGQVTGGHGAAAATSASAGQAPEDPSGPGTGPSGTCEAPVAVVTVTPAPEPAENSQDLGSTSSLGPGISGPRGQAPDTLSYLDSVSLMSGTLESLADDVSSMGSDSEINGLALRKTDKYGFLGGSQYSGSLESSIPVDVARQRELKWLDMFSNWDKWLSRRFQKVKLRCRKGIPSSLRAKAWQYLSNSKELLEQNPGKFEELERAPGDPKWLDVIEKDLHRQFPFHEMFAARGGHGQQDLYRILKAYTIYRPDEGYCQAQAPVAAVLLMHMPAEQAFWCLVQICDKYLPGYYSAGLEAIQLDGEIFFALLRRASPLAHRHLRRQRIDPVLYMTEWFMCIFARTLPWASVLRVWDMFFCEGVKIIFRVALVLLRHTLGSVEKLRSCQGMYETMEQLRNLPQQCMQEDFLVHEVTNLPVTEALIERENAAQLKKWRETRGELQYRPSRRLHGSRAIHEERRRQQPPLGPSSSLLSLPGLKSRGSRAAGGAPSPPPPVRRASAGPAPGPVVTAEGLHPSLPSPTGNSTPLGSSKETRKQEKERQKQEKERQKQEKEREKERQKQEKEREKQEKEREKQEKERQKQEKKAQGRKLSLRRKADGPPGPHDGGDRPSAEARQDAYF
UniProt Q9Y4R8, sequence (Q9Y4R8 whole entry, looked up): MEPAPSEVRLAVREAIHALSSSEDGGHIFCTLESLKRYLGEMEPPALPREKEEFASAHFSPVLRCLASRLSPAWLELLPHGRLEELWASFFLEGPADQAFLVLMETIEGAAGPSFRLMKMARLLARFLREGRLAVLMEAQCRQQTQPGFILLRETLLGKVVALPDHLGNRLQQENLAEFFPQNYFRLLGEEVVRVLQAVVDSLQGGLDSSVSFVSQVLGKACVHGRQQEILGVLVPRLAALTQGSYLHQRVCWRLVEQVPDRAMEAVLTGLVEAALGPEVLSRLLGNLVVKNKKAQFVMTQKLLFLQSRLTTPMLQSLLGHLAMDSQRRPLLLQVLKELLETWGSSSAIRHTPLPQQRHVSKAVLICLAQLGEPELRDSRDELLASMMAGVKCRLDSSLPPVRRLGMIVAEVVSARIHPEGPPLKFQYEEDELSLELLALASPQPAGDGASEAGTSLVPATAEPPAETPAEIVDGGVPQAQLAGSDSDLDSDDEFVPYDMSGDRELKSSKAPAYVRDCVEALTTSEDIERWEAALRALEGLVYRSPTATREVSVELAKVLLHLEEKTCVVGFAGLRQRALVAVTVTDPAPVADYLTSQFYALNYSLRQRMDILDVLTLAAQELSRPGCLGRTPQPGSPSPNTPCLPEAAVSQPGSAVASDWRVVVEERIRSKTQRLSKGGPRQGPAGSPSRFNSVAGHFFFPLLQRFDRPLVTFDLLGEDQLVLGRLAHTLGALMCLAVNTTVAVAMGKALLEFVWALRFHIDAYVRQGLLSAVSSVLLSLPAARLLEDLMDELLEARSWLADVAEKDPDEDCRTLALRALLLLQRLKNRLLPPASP
UniProt Q13501, sequence (Q13501 whole entry, looked up): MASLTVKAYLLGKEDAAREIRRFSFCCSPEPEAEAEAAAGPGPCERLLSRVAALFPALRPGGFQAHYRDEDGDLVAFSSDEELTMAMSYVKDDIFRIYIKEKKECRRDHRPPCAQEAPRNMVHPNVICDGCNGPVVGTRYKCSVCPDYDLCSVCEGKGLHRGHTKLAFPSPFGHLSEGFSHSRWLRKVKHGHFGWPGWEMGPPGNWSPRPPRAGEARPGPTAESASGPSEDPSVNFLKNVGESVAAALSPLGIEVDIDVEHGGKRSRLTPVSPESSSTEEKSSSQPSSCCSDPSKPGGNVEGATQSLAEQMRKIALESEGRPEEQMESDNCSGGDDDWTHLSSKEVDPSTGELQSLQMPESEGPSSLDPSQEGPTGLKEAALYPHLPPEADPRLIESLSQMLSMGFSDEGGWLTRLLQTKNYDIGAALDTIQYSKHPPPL
UniProt Q99805, sequence (Q99805 whole entry, looked up): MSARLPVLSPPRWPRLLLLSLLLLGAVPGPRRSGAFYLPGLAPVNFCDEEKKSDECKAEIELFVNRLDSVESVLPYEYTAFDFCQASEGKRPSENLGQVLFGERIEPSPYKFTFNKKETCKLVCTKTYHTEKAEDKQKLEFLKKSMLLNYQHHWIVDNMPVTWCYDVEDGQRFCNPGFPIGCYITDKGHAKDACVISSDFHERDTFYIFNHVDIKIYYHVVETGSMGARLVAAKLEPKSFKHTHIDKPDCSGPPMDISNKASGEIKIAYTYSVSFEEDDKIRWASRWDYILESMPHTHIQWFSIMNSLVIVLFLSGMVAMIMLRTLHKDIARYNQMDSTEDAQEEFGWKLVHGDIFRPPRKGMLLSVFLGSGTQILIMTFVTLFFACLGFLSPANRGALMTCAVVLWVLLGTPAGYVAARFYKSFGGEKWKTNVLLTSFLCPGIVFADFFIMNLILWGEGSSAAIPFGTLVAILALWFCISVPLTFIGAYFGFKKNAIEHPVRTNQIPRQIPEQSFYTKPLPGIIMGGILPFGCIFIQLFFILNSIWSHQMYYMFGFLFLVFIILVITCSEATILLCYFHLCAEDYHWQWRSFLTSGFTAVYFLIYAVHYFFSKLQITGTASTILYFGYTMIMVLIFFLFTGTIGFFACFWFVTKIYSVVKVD
UniProt O43615, sequence (O43615 whole entry, looked up): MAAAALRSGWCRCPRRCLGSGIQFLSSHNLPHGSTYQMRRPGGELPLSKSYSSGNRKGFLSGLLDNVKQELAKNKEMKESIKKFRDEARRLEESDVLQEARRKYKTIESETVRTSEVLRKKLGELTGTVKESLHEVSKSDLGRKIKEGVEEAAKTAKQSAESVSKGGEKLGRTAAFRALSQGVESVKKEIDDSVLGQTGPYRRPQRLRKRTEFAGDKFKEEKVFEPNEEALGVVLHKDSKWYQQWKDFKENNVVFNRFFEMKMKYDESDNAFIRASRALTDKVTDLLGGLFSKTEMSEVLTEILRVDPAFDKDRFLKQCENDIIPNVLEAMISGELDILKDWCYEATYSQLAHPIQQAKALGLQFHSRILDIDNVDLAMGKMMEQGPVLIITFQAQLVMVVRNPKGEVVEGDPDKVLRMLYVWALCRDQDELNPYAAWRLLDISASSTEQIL
UniProt Q01085, sequence (Q01085 whole entry, looked up): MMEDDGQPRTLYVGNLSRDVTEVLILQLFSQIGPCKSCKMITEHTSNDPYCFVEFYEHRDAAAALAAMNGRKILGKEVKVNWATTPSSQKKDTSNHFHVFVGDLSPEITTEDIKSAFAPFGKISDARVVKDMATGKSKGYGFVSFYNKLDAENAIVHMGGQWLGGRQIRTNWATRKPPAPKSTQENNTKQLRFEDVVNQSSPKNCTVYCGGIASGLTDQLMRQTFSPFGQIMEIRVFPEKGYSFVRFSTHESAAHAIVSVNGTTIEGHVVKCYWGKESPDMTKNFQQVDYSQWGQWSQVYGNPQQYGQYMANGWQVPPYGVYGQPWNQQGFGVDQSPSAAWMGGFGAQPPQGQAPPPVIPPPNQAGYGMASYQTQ

Target	log2 fold change [1]	log2 fold change (filanesib)	log2 fold change (zotarolimus)	log2 fold change (idasanutlin)	log2 fold change (alisertib)	log2 fold change [2]	log2 fold change (gefitinib)	log2 fold change [3]	log2 fold change (lapatinib)	log2 fold change (pictilisib)	log2 fold change [4]	log2 fold change (crizotinib)	log2 fold change [5]	log2 fold change [6]	log2 fold change (duvelisib)	log2 fold change (gandotinib)	log2 fold change (tozasertib)	log2 fold change [7]	log2 fold change (doramapimod)	log2 fold change (ispinesib)
STAT5B (UniProt P51692)	0.13	-0.036	0.112	0.086	-0.038	-0.115	0.046	-0.094	0.029	-0.148	0.119	-0.353	-0.037	-0.014	-0.164	-0.209	0.129	0.097	-0.09	-0.082
TBC1D10B (UniProt Q4KMP7)	-0.001	0.062	0.011	0.032	-0.088	-0.088	0.008	-0.042	0.041	-0.002	0.012	-0.04	0.013	-0.153	0	0.046	-0.022	0.092	0.021	0.083
SULT1A1 (UniProt P50225)	0.161	0.034	0.042	-0.02	0.056	0.046	0.062	-0.03	0.026	0.138	-0.019	0.065	0.065	-0.073	-0.101	-0.029	0.006	0.035	0.016	-0.018
SNX5 (UniProt Q9Y5X3)	-0.06	-0.172	0.015	-0.015	-0.012	-0.066	-0.136	0.008	0.01	-0.085	-0.075	-0.32 (active)	0.022	-0.014	-0.145	-0.138	-0.071	0.036	-0.019	-0.236
TIMM44 (UniProt O43615)	0	-0.229	0.027	-0.042	-0.021	-0.296 (active)	-0.135	0.017	-0.073	-0.041	-0.028	-0.207	0.056	-0.015	0.085	-0.258	-0.038	0.091	-0.035	-0.128
TANK (UniProt Q92844)	0.017	0.03	-0.024	0.02	-0.028	0.097	-0.032	0.048	-0.015	0.027	-0.032	0.287	-0.021	0.069	0.038	0.135	0.112	0.091	-0.015	-0.064
SUN2 (UniProt Q9UH99)	0.028	0.013	0.017	0.077	-0.044	-0.194	-0.078	-0.007	0.066	0.071	-0.001	-0.094	0.063	0.044	-0.008	0.004	-0.008	0.05	0.077	-0.104
STARD9 (UniProt Q9P2P6)	-0.037	-0.028	0.098	-0.035	0.096	0.058	-0.132	-0.185	0.154	0.008	0.144	0.141	0.012	0.049	-0.06	0.04	0.013	0.028	0.074	-0.146
TM9SF2 (UniProt Q99805)	-0.06	-0.073	0.043	-0.103	-0.01	-0.061	0.009	0.007	0.011	0.085	0.056	-0.754 (active)	-0.017	-0.049	0.064	0.008	0.028	0	0.007	-0.089
TELO2 (UniProt Q9Y4R8)	-0.026	0.113	0.098	-0.103	-0.16	-0.122	0.004	-0.125	0.007	-0.023	-0.022	-0.055	0.013	0.233	-0.055	-0.198	0.013	0.176	0.094	-0.136
TIAL1 isoform 2 (UniProt Q01085)	0.033	0.037	-0.016	0.026	-0.064	0.076	-0.007	0.02	0.029	0.01	0.008	-0.039	0.023	-0.014	0.006	-0.048	-0.023	0.046	-0.054	0.01
SQSTM1 (UniProt Q13501)	0.047	0.011	-0.167	0.072	-0.016	-0.136	-0.022	0.058	-0.012	-0.112	0.1	-0.149	-0.059	0.042	0	0.168	0.044	-0.027	0.008	-0.019
TAOK3 (UniProt Q9H2K8)	0.047	0.014	0.002	-0.003	-0.038	-0.049	0.001	-0.011	0.061	-0.001	-0.051	-0.03	-0.008	-0.13	0.014	-0.08	0.011	0.057	0.023	0.01
